Laboratory results reported in PubChem BioAssay AID720494 (Broad Institute, 2013).
This is one part of the list. The source made the active and inactive calls. The limit is not given here; nearly all actives have AC50 up to about 14 µM.

Assay: compounds quenching or disrupting AlphaScreen beads readout – biochemical, cherry-picked samples, luminescence, artefact control, dose response (AID 720494)
Conditions: AlphaScreen interference counter-screen, signal luminescence; series mostly up to 12 µM

Row | Structure (SMILES) | AC50
1 | O=C(NCCc1cccc(F)c1)C1CCCN(c2nc3ccccc3s2)C1 (stereo not drawn) | inactive
2 | Cc1c(C)n(Cc2ccc(Cl)cc2)c2ccc(C(=O)NCCCN3CCOCC3)cc12 | inactive
3 | COc1ccc2sc(N(CCCN(C)C)C(=O)c3ccc(S(=O)(=O)N(C)C4CCCCC4)cc3)nc2c1 | inactive
4 | COc1ccc2c(c1)c(=Cc1ccc(N(C)C)cc1)c1cc(-c3ccccc3)[n+](C)n12 | 3.02 µM (active)
5 | Cc1cc(N=Nc2ccc3ccccc3c2)ccc1O | 11.2 µM (active)
6 | COc1ccc(-c2ccc3[nH]c4c(c3c2)CCN2C[C@H]3[C@H](C)ON(C)[C@H]3C[C@@H]42)cc1 | inactive
7 | COc1ccc2[nH]c3c(C)c4cc[n+](C)cc4c(C)c3c2c1 | inactive
8 | Cc1ccc(Nc2cc(C)nc3c(C)ccc([N+](=O)[O-])c23)cc1 | inactive
9 | COc1ccc(N2CCN(C3CCCCC3NS(=O)(=O)c3ccccc3)CC2)cc1 (stereo not drawn) | inactive
10 | CCN(CC)CCOc1ccc2c(c1)C(=NNC(=O)c1ccccn1)c1cc(OCCN(CC)CC)ccc1-2 | inactive
11 | C[C@H]1CN([C@@H](C)CO)C(=O)c2c(c3ccccc3n2C)-c2ccccc2CO[C@@H]1CN(C)Cc1ccc2c(c1)OCCN2C | inactive
12 | Cc1ccc(NC(=S)N(CCCN2CCCC2)Cc2cccn2Cc2ccc(Cl)cc2)cc1 | inactive
13 | CN(C)CCNC(=O)c1cccc(-c2cnc3c(NC=O)cc(-c4cccc(C(F)(F)F)c4)cn23)c1 | inactive
